From PubChem BioAssay
The sample as a whole holds a higher share of hits than the screen did.
Tgondii IFNg: T. gondii growth inhibition with IFN-gamma, primary screen, cell-based | Toxoplasma gondii growth in IFN-gamma-treated host cells; stronger effect = lower value | activity change, negative = inhibition, % (test concentration not listed) | 69,000 compounds, 3.8% hits | AID 1259416, 2018; in the data active = activity change below about -70%, passing the limit was not always enough;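 note: host cells are HeLa cells infected with Toxoplasma gondii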
A number is an active result; 0 = inactive.

SMILES | Tgondii IFNg
CCOc1cc(CCC(=O)Nc2n[nH]c(CC)n2)on1 | 0
COCCCN(C(=O)Nc1ccc(F)c(F)c1)C1CCN(C)CC1 | 0
O=c1sc2ccccc2n1CCCOc1ccccc1 | 0
CC(=O)N1CCO[C@H]2CN(S(=O)(=O)c3cccnc3)C[C@@H]2C1 | 0
CN(Cc1ccccc1)C(=O)c1nc(Nc2ccc(F)cc2)c2ccccc2n1 | 0
CN(C)[C@@H]1C[C@@H](CO)N(S(=O)(=O)c2ccc3c(c2)NC(=O)CO3)C1 | 0
CCn1nc(C(C)C)cc1C(=O)Nc1ccc(CN2C(=O)NC(C)(C)C2=O)cc1 | 0
COc1cc2c(=O)c(-c3ccc(O)cc3)coc2cc1O | 0
COc1c(O)cc2oc3cc(O)c(CC=C(C)C)c(O)c3c(=O)c2c1CC=C(C)C | -71
COc1ccccc1NC(=O)N1C[C@H](O)COC[C@@H]2O[C@@H](CC(=O)N3CCC(Cc4ccccc4)CC3)CC[C@H]21 | -75
Cc1nc(-c2cc(NCc3ccccn3)nc3[nH]ccc23)cc(C(C)C)n1 | 0
COCC(NC(=O)c1cc2n(n1)CCCN(C)C2)c1ccccn1 (stereo not drawn) | 0
COc1ccc(C2c3[nH]c4ccccc4c3CCN2C(=O)c2ccncc2)cc1 (stereo not drawn) | 0
CCn1ccnc1-c1c(-c2ccccc2)ncn1CCN1CCOC1=O | 0
Cc1ccc2c(c1C)-n1cccc1C1(CCN(C(=O)CCC3CCCC3)CC1)N2 | 0
CCOc1ccc(C2c3[nH]c4ccccc4c3CCN2C(=O)c2ccc(C)cc2)cc1 (stereo not drawn) | -95
CCN(CC)CCOC(=O)C(c1ccccc1)c1ccccc1 | 0
O=C(NCCc1csc(-c2ccc(Cl)cc2)n1)C(=O)Nc1ccc(F)cc1 | 0
CCN(C(=O)CCC(=O)N1CC(=O)Nc2ccccc21)C1CCN(C)CC1 | 0
C=CC(=O)N1CCn2cc(CN3CCCC3)nc2C1 | 0
COc1cccc(Nc2nc(-c3ccncc3)nc3c2CN(C(=O)OC(C)(C)C)CC3)c1 | -75.2
CC(C)CCN1C2(CCN(C(=O)c3ccno3)C2)c2ccccc2S1(=O)=O (stereo not drawn) | 0
C[C@H]1CN([C@@H](C)CO)C(=O)CCCn2nncc2CO[C@@H]1CN(C)C(=O)Nc1ccccc1C(F)(F)F | -95.7
O=C(NCCCc1ccccc1)c1nc(Nc2ccc(F)cc2)c2ccccc2n1 | 0
C#Cc1cccc(Nc2ncnc3cc(OCCOC)c(OCCOC)cc23)c1 | 0
SMILES | Tgondii IFNg
COC(=O)c1cc(OC)c(OC)cc1NC(=O)Nc1ccc(OC)cc1OC | 0
COCC1c2nnn(C)c2CCN1C(=O)Cc1cccc(F)c1 (stereo not drawn) | 0
CCc1cnc(N2CCC3C2CCC(=O)N3CC2CCOCC2)nc1 (stereo not drawn) | 0
Cc1nc(-c2ccc3c(c2)OCO3)cc(C(C)C)n1 | -72
O=C(O)/C=C/c1ccc(O)c(O)c1 | 0
CCn1ncnc1C(C)NC(=O)c1cc2ccccc2oc1=O (stereo not drawn) | 0
Cc1cc(C)n2nc(C(=O)N3CCc4c(c(C(=O)N5CCOCC5)nn4CCC(C)C)C3)cc2n1 | 0
NC(=O)N1c2ccccc2CC(O)c2ccccc21 (stereo not drawn) | 0
CN1CCn2c(-c3ccccc3)cnc2C12CCN(S(=O)(=O)c1ccccc1)CC2 | -108
COC(=O)c1c(NCCc2c[nH]c3ccccc23)c2cc(Cl)ccc2[nH]c1=O | -115
CCN1c2cc(C)ccc2-n2cccc2C12CCN(S(=O)(=O)c1ccc(C)c(C)c1)CC2 | -112
CCCc1nc(C(=O)N2CCC(O)(CN(C)C)C2)cs1 (stereo not drawn) | 0
CN(/C=C/C=C1/C(c2ccccc2)=C(c2ccccc2)c2ccccc21)c1ccccc1 | 0
O=C(NCc1ccco1)C(Sc1ccccc1)c1ccccc1 (stereo not drawn) | 0
Cc1ccc(OCC(=O)N[C@@H]2C[C@H]3C(=O)N(C)CC(=O)N3C2)cc1C | 0
COc1ccc(-c2noc(-c3c(O)c4ccccc4n(C)c3=O)n2)cc1OC | 0
Cc1ccc(S(=O)(=O)Nc2cc(=O)[nH]c(SCc3ccccc3Cl)n2)cc1 | 0
CCn1c(C2CCNCC2)nn(CCn2ccc(C)n2)c1=O | 0
CCN(C)C(=O)c1cnc(-c2noc3cc(N4CCCCC4)ccc23)s1 | 0
CC(C)Nc1nc2c(cc1C(=O)N1CCCC1)CCN(Cc1ccccc1)CC2 | 0
Nc1nnc(SCc2ccccn2)s1 | 0
COc1ccc(-c2cc(=O)c3ccc(O)cc3o2)cc1 | 0
COc1ccc(C(=O)N2CCc3c([nH]c4ccccc34)C2c2ccc(F)cc2)cc1OC (stereo not drawn) | 0
CC(CNc1nc(-c2nnc(-c3ccccc3)o2)nc2ccccc12)c1ccccc1 (stereo not drawn) | -115
O=C(Cn1ncc2c(N3CCCC3)ncnc21)Nc1ccccc1Br | 0
COc1ccc(C=O)c(OC)c1 | 0
CCOc1ccccc1C(=O)Nc1ccc(-c2nc(Cn3nc(C)cc3C)c(C)o2)cc1 | 0
COc1ccc(CNC(=O)c2nc(N3CCOCC3)c3ccccc3n2)cc1 | 0
COc1ccc(-c2nc3c(s2)CN(S(=O)(=O)c2ccc(Cl)cc2)CC3)cc1 | 0
